We go through five compounds from PubChem BioAssay.

Assay [1] has as its system Human papillomavirus type 1a protein E7 (residues 44-93). Nature of the assay: HPV1a E7 fragment binders on microarrays, primary screen, biochemical, small-molecule microarray, residues 44-93, 635 nm fluorescence (AID 1108).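 Also: E7 fragment applied at 1 µg/mL in TBST for 1 h at 4 C; score combines spot fluorescence with its signal to noise ratio.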 Particulars: small-molecule microarray binding, fluorescence 635 nm; higher = more signal.
Assay [2] can be described thus: modulators of HCV replicon luciferase signal, primary screen, HCV replication inhibitor project, Huh7 cells, luciferase reporter (AID 1109).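 Also: huh7 hepatoma cells harbouring a luciferase neomycin HCV replicon reporter; luciferase luminescence as measure of HCV replicon replication; test concentration not given here.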 Particulars: 48 h, higher = more signal. For orientation: Replicon systems follow genome replication, usually without infectious particles.
In assay [3] the target is Left-right determination factor 2 (Homo sapiens) (UniProt O00292). Nature of the assay: LEFTY2 binders on small-molecule microarrays, primary screen, biochemical, small-molecule microarray, 635 nm fluorescence scan (AID 1110). Particulars: LEFTY2 binding, higher = more signal.
Assay [4] concerns the target Calmodulin-1 (Homo sapiens) (UniProt P0DP23). In words: CALM1 binders on microarrays, EGTA buffer, profiling panel, biochemical, small-molecule microarray, Cy5-labelled CALM1 (AID 1111).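 Also: labelled calmodulin applied in Tris saline Tween buffer holding calcium plus EGTA and DTT.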 Particulars: Cy5-CALM1 binding fluorescence, higher = more signal.
Assay [5] shares this target. In words: calcium-bound CALM1 binders on microarrays, profiling panel, artefact control for SMM control-protein annotation, biochemical, small-molecule microarray, Cy5-labelled CALM1, plus calcium (AID 1112).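 Also: score merges spot fluorescence with signal to noise from triplicate slides.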 Particulars: Cy5-CALM1 binding fluorescence, higher = more signal.
Assay [6] in a line: small-molecule microarray binders of probe aWnt5a, primary screen, biochemical, biotinylated probe, 635/667 nm fluorescence (AID 1113).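 Also: score merges 667 nm fluorescence intensity with signal-to-noise per printed feature.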 Particulars: higher = more signal.
Assay [7] in a line: small-molecule microarray binders of probe aShh, primary screen, biochemical, biotinylated probe, 635/667 nm fluorescence (AID 1114).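 Also: probe is biotin-labelled aShh protein from a stem cell growth factor screen; measures binding of labelled protein to compounds printed on the slide; score merges feature fluorescence at 667 nm with signal-to-noise.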 Particulars: higher = more signal.
Assay [8] in a line: small-molecule microarray binders of probe aNog, primary screen, biochemical, biotinylated probe, 635/667 nm fluorescence (AID 1115).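 Also: probe is biotinylated aNog protein used at 0.15 µg/mL for 1 h at 4 C; z-score combines 667 nm fluorescence of each spot with its signal to noise.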 Particulars: higher = more signal.
The target in assay [9] is Torsin-1A-interacting protein 1 (Homo sapiens) (UniProt Q5JTV8). In words: LAP1 binders from COS7 cell lysate, primary screen, small-molecule microarray, 635/667 nm fluorescence (AID 1116). Particulars: COS7-hLAP1 lysate binding, 635 nm fluorescence, higher = more signal.
For assay [10], the target named is Alpha-bungarotoxin (Bungarus multicinctus) (UniProt P60615). Nature of the assay: alpha-bungarotoxin binders on microarray, profiling panel, artefact control for SMM control protein annotation, biochemical, small-molecule microarray, Alexa647 label, 635/667 nm fluorescence (AID 1117). Particulars: alpha-BTX-A647 binding fluorescence, higher = more signal.
The target of the next assay is Albumin (Bos taurus) (UniProt P02769). Nature of the assay: bovine serum albumin binders on microarray, profiling panel, artefact control for SMM control protein annotation, biochemical, small-molecule microarray, Alexa647 label, 635/667 nm fluorescence (AID 1118).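 Also: score merges 667 nm emission intensity and signal-to-noise per printed compound spot.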 Particulars: BSA-A647 binding, fluorescence 635 nm, higher = more signal.
The nature of assay [11]: small-molecule microarray binders of probe aXIP, primary screen, biochemical, NeuroSMM set, 635/667 nm fluorescence (AID 1119).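 Also: probe is the protein aXip251-270 applied at 1 µg/mL to compound-printed slides; binding of probe to printed compounds measured as 667 nm fluorescence plus signal to noise.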 Particulars: higher = more signal, called active from +8 up or from −8 down.
Assay [12] is described as follows: small-molecule binders of probe aNOTCH3, primary screen, biochemical, small-molecule microarray, 635/667 nm fluorescence (AID 1120).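 Also: probe is a biotin-tagged antibody raised against NOTCH3 rather than NOTCH3 protein; score merges spot fluorescence near 667 nm with spot signal to noise.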 Particulars: higher = more signal.
A short description of assay [13]: small-molecule binders of probe aNOTCH2, primary screen, biochemical, small-molecule microarray, 635/667 nm fluorescence (AID 1121).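 Also: score merges feature fluorescence read at 667 nm with its signal to noise.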 Particulars: higher = more signal.
The target of assay [14] is Carbonic anhydrase 2 (Homo sapiens) (UniProt P00918). Nature of the assay: CAII small-molecule binders, profiling panel, biochemical, small-molecule microarray, Alexa647-labelled CAII (AID 1122). Particulars: CAII-A647 binding fluorescence, higher = more signal.
Assay [15] can be described thus: COS7 lysate on small-molecule microarray, probe aHis, 635 nm (AID 1123).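 Also: z-score combines 667nm fluorescence intensity with signal-to-noise per printed compound spot.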 Particulars: COS7 cell lysate, fluorescence, higher = more signal.
A short description of assay [16]: compound binding in COS7 lysate, probe aLAP1, primary screen, cell lysate, small-molecule microarray (AID 1124).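 Also: lysate comes from COS7 cells expressing LAP1 and is applied at 0.3 µg/mL; score merges spot fluorescence near 667 nm with signal-to-noise over triplicate slides.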 Particulars: probe aLAP1, fluorescence, higher = more signal.
In the next assay the test system is Sam68 (KHDRBS1). In words: Sam68 small-molecule binders, primary screen, biochemical, small-molecule microarray, 635 nm fluorescence (AID 1125).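 Also: score merges 667 nm channel intensity with signal to noise over triplicate slides.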 Particulars: small-molecule microarray binding, higher = more signal.
Assay [17] concerns Chordin-like protein 2 (CHRDL2). Nature of the assay: CHRDL2 small-molecule binders, primary screen, biochemical, small-molecule microarray, 635 nm fluorescence (AID 1126).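 Also: printed compound slides probed with Chrdl2 protein at 4 µg/mL for 1 h at 4 C; score merges 667 nm emission intensity with signal to noise over three replicate slides.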 Particulars: small-molecule microarray binding, fluorescence 635 nm; higher = more signal.
Assay [18] has as its target Concanavalin-A (Canavalia ensiformis) (UniProt P02866). In words: ConA small-molecule binders, primary screen, artefact control for SMM control protein annotation, biochemical, small-molecule microarray, Alexa647 label, 635 nm (AID 1127).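 Also: z combines 667 nm emission intensity with signal-to-noise across three replicate slides.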 Particulars: ConA-A647 binding fluorescence, higher = more signal.

Each structure is given as a SMILES string. Activity calls are given as the source filed them.

Chain of Albumin (Bos taurus) (P02769 whole entry, looked up): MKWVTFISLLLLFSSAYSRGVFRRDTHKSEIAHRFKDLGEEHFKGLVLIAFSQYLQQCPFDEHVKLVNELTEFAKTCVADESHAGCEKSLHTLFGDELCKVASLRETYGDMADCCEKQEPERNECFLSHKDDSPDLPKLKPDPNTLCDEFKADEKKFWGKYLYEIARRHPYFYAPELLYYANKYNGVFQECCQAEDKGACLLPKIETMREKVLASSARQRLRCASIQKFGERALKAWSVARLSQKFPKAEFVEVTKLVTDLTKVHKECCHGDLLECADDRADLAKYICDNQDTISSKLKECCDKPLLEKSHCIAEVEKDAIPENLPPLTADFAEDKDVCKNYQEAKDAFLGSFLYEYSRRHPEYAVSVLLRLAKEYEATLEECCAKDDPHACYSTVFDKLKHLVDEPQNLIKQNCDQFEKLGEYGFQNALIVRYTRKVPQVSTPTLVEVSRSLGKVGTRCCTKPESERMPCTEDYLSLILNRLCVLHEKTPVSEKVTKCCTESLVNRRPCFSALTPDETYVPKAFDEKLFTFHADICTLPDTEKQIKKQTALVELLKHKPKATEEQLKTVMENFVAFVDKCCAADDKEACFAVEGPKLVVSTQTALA
Chain of Left-right determination factor 2 (Homo sapiens) (O00292 whole entry, looked up): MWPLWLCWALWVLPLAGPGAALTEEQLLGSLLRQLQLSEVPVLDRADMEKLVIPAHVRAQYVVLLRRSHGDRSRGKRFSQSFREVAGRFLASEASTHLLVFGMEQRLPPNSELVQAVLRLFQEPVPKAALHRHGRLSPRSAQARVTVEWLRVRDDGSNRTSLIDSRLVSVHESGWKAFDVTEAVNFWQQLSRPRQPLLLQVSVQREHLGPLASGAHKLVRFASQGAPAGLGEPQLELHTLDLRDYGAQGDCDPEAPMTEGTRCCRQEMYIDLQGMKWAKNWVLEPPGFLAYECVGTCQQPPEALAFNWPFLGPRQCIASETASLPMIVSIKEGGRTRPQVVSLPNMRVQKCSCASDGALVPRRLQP
Chain of Torsin-1A-interacting protein 1 (Homo sapiens) (Q5JTV8 whole entry, looked up): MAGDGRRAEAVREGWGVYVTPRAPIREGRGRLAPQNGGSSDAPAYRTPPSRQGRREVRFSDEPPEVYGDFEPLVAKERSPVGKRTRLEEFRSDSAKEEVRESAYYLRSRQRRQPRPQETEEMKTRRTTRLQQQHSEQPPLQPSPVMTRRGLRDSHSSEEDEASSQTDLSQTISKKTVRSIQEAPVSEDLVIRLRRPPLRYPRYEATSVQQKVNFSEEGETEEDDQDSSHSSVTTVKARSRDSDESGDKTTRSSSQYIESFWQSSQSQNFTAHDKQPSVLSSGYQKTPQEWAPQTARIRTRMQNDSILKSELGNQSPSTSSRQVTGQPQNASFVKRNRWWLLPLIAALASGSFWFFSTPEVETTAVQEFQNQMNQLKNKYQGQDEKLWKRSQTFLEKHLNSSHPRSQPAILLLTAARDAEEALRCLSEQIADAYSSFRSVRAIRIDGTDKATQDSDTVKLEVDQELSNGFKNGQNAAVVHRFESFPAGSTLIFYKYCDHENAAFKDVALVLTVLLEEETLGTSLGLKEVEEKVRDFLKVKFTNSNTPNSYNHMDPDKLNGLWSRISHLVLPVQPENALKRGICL
Chain of Concanavalin-A (Canavalia ensiformis) (P02866 whole entry, looked up): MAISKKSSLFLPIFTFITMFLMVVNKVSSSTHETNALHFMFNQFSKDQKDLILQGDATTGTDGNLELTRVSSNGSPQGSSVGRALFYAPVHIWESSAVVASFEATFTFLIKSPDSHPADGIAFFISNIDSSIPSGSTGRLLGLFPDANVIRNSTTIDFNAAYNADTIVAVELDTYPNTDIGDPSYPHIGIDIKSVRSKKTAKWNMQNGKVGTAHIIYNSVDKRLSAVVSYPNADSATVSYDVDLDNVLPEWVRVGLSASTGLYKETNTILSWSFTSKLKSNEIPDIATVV
Chain of Alpha-bungarotoxin (Bungarus multicinctus) (P60615 whole entry, looked up): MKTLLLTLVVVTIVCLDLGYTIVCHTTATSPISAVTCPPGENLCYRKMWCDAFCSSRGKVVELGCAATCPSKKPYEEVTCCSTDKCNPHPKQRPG

On to `CC(C)CNC(=O)[C@@]1(c2ccc([N+](=O)[O-])cc2)CC(=O)N(C2CCCCC2)[C@@H]1c1ccc(CO)cc1`, for which the composite z-score in [1] is 0.292; in assay [3], 0.155; in assay [4], 0.1; in assay [5] it was -0.151; in [6] it was -0.0539; in assay [7], -0.0553. Further, the composite z-score in assay [8] is 0.323; in assay [9] it was 2; in assay [10] it was 0.0127; with Albumin (Bos taurus) it was 0.819; in assay [12], -0.191; in [13], -0.123. Also, the composite z-score in assay [14] came out at 0.714; in [15] it was 2.05; in [16], 0.571; in the assay with Sam68 (KHDRBS1) it was 0.244; in assay [17] it was 0.0971; in assay [18], 0.213. Besides, the z-score in assay [2] is -1.07. Besides, in [11], the composite Z-score was 1.08 (inactive).
As to `C=CCC(OC(C)=O)[C@@H]1[C@@H](N(Cc2ccc(-c3cccc(C(F)(F)F)c3)o2)C(=O)c2cccc3ccccc23)c2cc(OCCCO)ccc2N1C(=O)Cc1ccc(OC)cc1` (stereo not given in full), the composite z-score is 0.328 in [1]; -0.391 in assay [3]; -0.534 in [4]; -0.738 in assay [5]; -0.208 in assay [6]; 0.167 in assay [7]. Besides, the composite z-score in assay [8] was -0.083; in [9], 0.0368; in [10], -0.0191; with Albumin (Bos taurus) it was 0.311; in assay [12], -0.027; in [13], -0.151. Also, the composite z-score is 0.149 in assay [14]; 0.428 in [15]; 0.0827 in assay [16]; -0.323 with Sam68 (KHDRBS1); 0.0616 in assay [17]; -0.422 in assay [18]. Further, the z-score in [2] was -0.72. For the same compound, the composite Z-score in assay [11] was -0.0798 (inactive).
Turning to `CC(=O)NCCCC[C@@H]1NC(=O)[C@H]2C[C@@H](C(=O)NCCCCCNC(=O)CS)[C@@H](c3cccc(OCCO)c3)N2C1=O`, the composite z-score is 0.0676 in assay [1]; 0.0794 in [3]; 0.232 in assay [4]; 0.202 in assay [5]; -0.157 in assay [6]; -0.147 in [7]. In addition, the composite z-score in assay [8] was -0.158; in assay [9], 0.868; in assay [10] it was 0.389; with Albumin (Bos taurus), 0.419; in [12] it was -0.27; in assay [13], -0.173. For the same compound, the composite z-score in assay [14] is 0.364; in assay [15], 2.34; in assay [16], -0.178; in the assay with Sam68 (KHDRBS1), 0.742; in assay [17], 0.715; in [18], 0.493. Also, the z-score in [2] was 0.217. The composite Z-score in assay [11] was 1.98 (inactive).
Consider `COc1ccc([Si](C)(C)[C@H]2[C@H](CC(=O)N3CCC[C@H]3CO)O[C@@]3(C(=O)N(Cc4ccc(N5CCC5=O)cc4)c4ccccc43)[C@@H]2C)cc1`, for which the composite z-score in assay [1] is 1.13; in assay [3], 0.794; in assay [4] it was 0.865; in [5], 0.0623; in [6] it was -0.0735; in assay [7] it was -0.0709. Further, the composite z-score was -0.484 in assay [8]; 1.53 in assay [9]; 1.79 in assay [10]; 0.669 with Albumin (Bos taurus); -0.0182 in [12]; -0.147 in [13]. Besides, the composite z-score in assay [14] stood at 0.474; in assay [15] it was 2.24; in assay [16] it was 0.568; in the assay on Sam68 (KHDRBS1) it was 1.3; in assay [17], 1.25; in assay [18] it was 1.13. The compound also came in with a z-score in assay [2] of -1.88. For the same compound, in [11], the composite Z-score is 0.156 (inactive).
As to `O=C1O[C@H](c2ccccc2)[C@H](c2ccccc2)N2[C@H]1[C@@H](C(=O)N1CCCCCCC1)[C@]1(C(=O)Nc3ccc(C#CC4(O)CCCCCC4)cc31)[C@H]2c1ccccc1OCCO`, the composite z-score stood at 1.59 in assay [1]; 1.78 in assay [3]; 3.09 in assay [4]; 1.81 in [5]; 1.53 in [6]; 1.92 in [7]. Moreover, the composite z-score came to 3.25 in [8]; 5.71 in assay [9]; 4.23 in assay [10]; 0.573 with Albumin (Bos taurus); 2.18 in [12]; 1.13 in assay [13]. Also, the composite z-score in [14] worked out at 1.02; in [15], 5.1; in assay [16] it was 1.42; with Sam68 (KHDRBS1), 1.34; in [17], 1.73; in assay [18] it was 0.952. The compound also came in with a z-score in assay [2] of -1.88. The composite Z-score in assay [11] is 9.08 (active).
